aSyn UTR act: Activators via SNCA 5'UTR binding, MLPCN | alpha-synuclein 5'UTR reporter, activators screen | activity score, % (tested at 7.5 µM), hits read low | 300,000 tested, 7.1% active | AID 1814; in the data active means activity score below about -60%
Starred values were filed as active, the others as inactive. The list is a sample of the results.

For O=[N+]([O-])c1ccc(N=Nc2c(Cl)cc(O)cc2Cl)cc1 the results were aSyn UTR act 58.4.
`Cc1ccc(-c2csc(Cc3nc(-c4ccc5c(c4)CCC(=O)N5)cs3)n2)cc1` gave aSyn UTR act -124.4*.
Screening N=c1oc2ccc(Cl)cc2cc1C(=O)Nc1ccc(F)cc1 returned aSyn UTR act -67.7*.
O=C(NCC1COc2ccccc2O1)c1ccccc1 (stereo unspecified) was read as aSyn UTR act -137.0*.
O=C(c1cc(-c2ccncc2)nc2c(Cl)cccc12)N1CCN(c2ccccc2F)CC1 was read as aSyn UTR act 99.1.
For CCOC(=O)c1ccc(N=Nc2c(C)c(C#N)c(O)[nH]c2=O)cc1 the results were aSyn UTR act -73.7*.
CCCOc1ccc(-c2nc(=S)[nH][nH]2)cc1 was read as aSyn UTR act -76.8*.
For O=C(Oc1ccc2ccccc2c1Cl)N1CCCC1 the results were aSyn UTR act -78.8*.
`CN(C)C(=O)c1cc(C(=O)c2ccc(F)cc2Cl)c[nH]1` gave aSyn UTR act -92.6*.
For COc1ccc(CCC(=O)Nc2nc3ccccc3[nH]2)cc1 the results were aSyn UTR act -127.3*.
Screening O=C(C#Cc1ccccc1)c1ccc([N+](=O)[O-])cc1 returned aSyn UTR act -95.4*.
`CC(=O)Nc1ccc(S(=O)(=O)NC(CC(=O)NCCc2ccccc2)C(C)C)cc1` (stereo unspecified) gave aSyn UTR act -109.4*.
Cc1csc(NC(=O)Cc2ccc(Cl)cc2)n1 was read as aSyn UTR act -81.4*.
O=C(N/N=C/c1ccc2c(c1)OCO2)c1ccc2c(c1)OCO2 was read as aSyn UTR act -91.3*.
COc1ccc(Sc2nnc(Cc3ccccc3)c3ccccc23)cc1 was read as aSyn UTR act -72.7*.
`Cc1ccnc(Nc2nc(-c3ccc(F)cc3)cs2)c1` gave aSyn UTR act -162.2*.
Screening O=C(Nc1ccccc1Br)c1ccc(OC(=S)N2CCOCC2)cc1 returned aSyn UTR act -192.3*.
`O=C1CSc2ccc(C(=O)NCCC3=CCCCC3)cc2N1` gave aSyn UTR act -103.6*.
CN(C)c1ccc(NC(=O)Nc2cccc(Cl)c2)cc1 was read as aSyn UTR act -137.6*.
`CCOc1ccc(NC(=O)C(c2ccccn2)N(C(=O)CCl)c2ccc(OC)cc2)cc1` (stereo unspecified) gave aSyn UTR act -161.0*.
Fc1ccc(N/N=C/c2ccncc2)c(F)c1 was read as aSyn UTR act -177.4*.
COc1ccc(/C=C/C(=O)c2c(C)nc3ccccn23)cc1 was read as aSyn UTR act -307.6*.
CCOc1ccc(N(CC(=O)Nc2ccccc2OC)S(=O)(=O)c2ccccc2)cc1 was read as aSyn UTR act 123.4.
For Cc1csc(NC(=S)NC(=O)c2ccccc2)n1 the results were aSyn UTR act -178.7*.
Cc1ccc(C)c(NC(=O)c2ccccn2)c1 was read as aSyn UTR act -72.1*.
COc1ccc(C2C(=O)c3ccccc3C2=O)c(OC)c1 was read as aSyn UTR act -265.4*.
For O=C(c1cc2cc(Br)ccc2o1)N1CCCC1 the results were aSyn UTR act -63.5*.
Screening S=C(NCCN1CCOCC1)N/N=C/c1c2ccccc2cc2ccccc12 returned aSyn UTR act -74.1*.
Nc1ccccc1C#Cc1ccc2[nH]ccc2c1 was read as aSyn UTR act -174.5*.
`S=C(NN=C(C1CC1)C1CC1)Nc1ccccc1` gave aSyn UTR act -63.2*.
`O=C(/C=C/c1ccc(OC2CSC2)cc1)c1ccccc1` gave aSyn UTR act -152.7*.
Screening COc1ccccc1-c1ccc(NC2CCCCC2)nn1 returned aSyn UTR act -140.2*.
Screening O=C(c1cccs1)N1CCN(c2nc3ccccc3s2)CC1 returned aSyn UTR act -65.7*.
`Nc1ccccc1-c1nc2ccccc2[nH]1` gave aSyn UTR act -162.9*.
`CC(=O)c1ccc(NC(=O)C2CC(=O)N(Cc3ccccc3)C2)cc1` (stereo unspecified) gave aSyn UTR act -128.9*.
O=C(CCc1nnc(CCCc2ccccc2)o1)NCCCC1CCCC1 was read as aSyn UTR act -115.9*.
`Cc1ccc2cc(NC(=O)c3ccc(C(C)(C)C)cc3)ccc2n1` gave aSyn UTR act -63.2*.
Cc1cccc(/C(N)=N/OC(=O)Cc2cccs2)c1 was read as aSyn UTR act -140.8*.
`Cc1ccc(NCC(=O)N/N=C\C(Br)=C\c2ccccc2)cc1` gave aSyn UTR act -65.0*.
For Cc1cccc(N/C=C/c2onc(C)c2[N+](=O)[O-])c1 the results were aSyn UTR act -156.1*.
`O=C(c1ccccc1)c1coc2ccc(O)c(Cl)c12` gave aSyn UTR act -95.6*.
For COc1ccc(Nc2cc(C)nc(N)n2)cc1 the results were aSyn UTR act -64.0*.
For CCOC(=O)c1[nH]c(C)c(C(=O)Nc2ccc(C)c(Cl)c2)c1C the results were aSyn UTR act -91.7*.
CCN(CC(=O)NCc1ccc(F)cc1)C(=O)c1ccc(COc2ccccc2)cc1 was read as aSyn UTR act -67.4*.
`CCCCCCCn1c2c(c(=N)c3ccccc31)CCC2` gave aSyn UTR act 79.4.
`COc1ccc2[nH]cc(C(=O)CN3CCC(C)CC3)c2c1` gave aSyn UTR act -176.9*.
For Cc1cccc(CCNc2nc3ccc(C)cc3n3cnnc23)c1 the results were aSyn UTR act -155.7*.

Source: PubChem BioAssay
